# Compounds with a hit are over-represented: about 19% of the library has one in this group of screens.
# IL-1B inflam inh = blocks inflammasome-driven IL-1 beta release; THP-1 LPS/ATP IL-1B secretion, AlphaLISA, 16 h; hits give low values; activity change, % at 57.5 µM; 360,000 tested, 4.7% active; in the data active means activity change below about -50%; inconclusive means mostly about -30% to -49%
#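 Secreted IL-1B measured by AlphaLISA bead assay after 16 h compound exposure of THP-1 cells; compounds (final up to 57.5 uM) added 1 h before LPS (250 ng/mL) and ATP (1.25 mM) stimulation; lower signal means less secretion.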
# TDP1 cell noCPT = qHTS for Inhibitors of human tyrosyl-DNA phosphodiesterase 1 (TDP1): qHTS in cells in absence of CPT | Potency, µM (highest dose often 46.2 µM), without a hit: top-dose activity change, negative = growth inhibition, most hits filed as inhibitors | 420,000 tested, 15% active | DT40 Tdp1-/- hTDP1 cells, no CPT, ATP luminescence, 48 h; further: potency means the concentration at half of the fitted maximal effect; nearly all actives have a fitted effect of over 55% in size
#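 Chicken DT40 Tdp1-/- cells complemented with human TDP1, screened without camptothecin (DMSO vehicle only), 400 cells/well. Compounds pin-transferred, cells incubated at 37 °C for at least 48 hr. Growth read as ATP-dependent luminescence (CellTiter-Glo, 30 min at RT).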
# HT1080 IDH1KD tx = kills HT-1080 cells with IDH1 knockdown | HT-1080 IDH1 knockdown viability, ATP luminescence, 48 h | Potency, µM (titrated, usually from 46.1 µM), without a hit: at the highest dose activity, negative = toxicity, actives largely listed as cytotoxic | 360,000 tested, 2% active | AID 686971;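 further: potency means the concentration at half of the fitted maximal effect; 0% = DMSO wells and -100% = cell-free medium wells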
#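 % activity derives from luminescence (CellTiter-Glo), normalised to DMSO and no-cell wells. HT-1080-IDH1KD cells, 750/well, had 48 h compound exposure at 37 °C.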
# HT1080-NT tox = kills 2HG-producing HT-1080-NT fibrosarcoma cells; AID 686970; 360,000 tested, 1.6% active; HT-1080-NT fibrosarcoma viability, CellTiter-Glo ATP luminescence, 48 h; Potency, µM (doses to about 46.1 µM), inactives show top-dose activity, negative = less viability, usual class: cytotoxic;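 further: NT is the 2HG producing partner of a matched IDH1 knockdown line; potency means the concentration at half of the fitted maximal effect; 0% = DMSO-treated cells and -100% = media-only wells without cells; nearly all actives have a fitted effect of over 55% in size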
#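 HT-1080-NT; 750 cells/well; 5% FBS RPMI; 48 h compound, 37 degrees C; CellTiter-Glo luminescence; curve fitting and curve-class assignment.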
# DT40 TDP1 CPT = DT40-hTDP1 cell growth loss with CPT; chicken DT40 Tdp1-/-;hTDP1 cells + 20 nM CPT, ATP luminescence, 48 h; Potency, µM (highest dose often 46.2 µM), without a hit: at the highest dose activity change, negative = growth inhibition, actives largely listed as inhibitors; AID 686979; 420,000 tested, 12% active; further: potency means the concentration at half of the fitted maximal effect; nearly all actives have a fitted effect of over 55% in size
#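 Chicken DT40 Tdp1-/- cells stably complemented with human TDP1 were seeded at 400 cells/well in medium containing 20 nM camptothecin, exposed to pin-transferred compounds, and grown at 37 °C for at least 48 hr. Viability was read as ATP luminescence.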
# An asterisk follows results filed as active; ? = inconclusive; . = not tested or not shown; [ ] = dose if it differs, or a comment. Unless noted, the call rests on the fitted dose curve; in most records, active means well fitted curve in the direction sought with a large enough effect; inconclusive means small, poorly fitted or top-dose-only effect, or another doubt; inactive means no such curve, though single readings can be large; an effect the other way counts as inactive or inconclusive. Unless noted, on the % scale 0 is the no-effect control and ±100 the full control effect.
SMILES,IL-1B inflam inh,TDP1 cell noCPT,HT1080 IDH1KD tx,HT1080-NT tox,DT40 TDP1 CPT
CC(C)(C)n1nnnc1C(c1cccnc1)N1CCN(c2ccccc2F)CC1 (centres undefined),20,0%,5%,13%,0%
O=C(c1ccc2ncsc2c1)N1CCN(c2cccc(C(F)(F)F)c2)CC1,17,1.5µM*,8.2µM*,8.2µM*,2.9µM*
COc1ccc(CN2CC(=O)N(c3cc(Cl)ccc3OC)C2=S)cc1OC,3,?,-10%,-20%,?
COc1ccc(OC)c(C(=O)CC2(O)C(=O)N(Cc3ccccc3C)c3ccccc32)c1 (centres undefined),.,5.8µM*,.,.,16µM*
O=C(NCCc1ccccc1)C1CCN(Cc2cc3ccccc3n2Cc2cccc(Cl)c2)CC1,.,21µM*,.,.,?
Cc1c(Cl)cccc1-c1ccc(C(=O)Nc2ccc(F)cc2)o1,.,9.2µM*,.,.,12µM*
Cc1nc2scc(C)n2c(=O)c1S(=O)(=O)Nc1ccc(OC(F)(F)F)cc1,14,15µM*,-14%,-19%,21µM*
COc1ccc(NS(=O)(=O)c2ccc(-c3cnc(C4CC4)o3)cc2)cc1OC,10,1.6µM*,15µM*,15µM*,2.1µM*
CCOc1ccccc1CNC(=O)CCn1ccc2cc(S(=O)(=O)N3CCC(C)CC3)ccc21,.,12µM*,.,.,9.2µM*
COc1cccc(C(c2nnnn2CCc2ccccc2)N2CCN(c3ccccc3)CC2)c1OC (centres undefined),-20,?,7%,8%,?
O=C(c1ccncc1)N1CCCC(N2CCN(c3cccc(C(F)(F)F)c3)CC2)C1 (centres undefined),0,?,-7%,-9%,16µM*
C[n+]1cc(C(=O)N2CCCCC2)ccc1/C=C/c1c[nH]c2ccccc12,11,-9%,-3%,-5%,0%
C[C@H](O)[C@@H]1C(=O)N2CCc3c([nH]c4ccccc34)[C@@H]2C[C@@H]1N(C)C(=O)c1ccco1,2,-24%,-10%,1%,?
Cc1ccc(-n2ncc(C(=O)NCCN3CCOCC3)c2C2CCN(C(=O)OC(C)(C)C)CC2)c(C)c1,.,?,.,.,0%
COc1ccc(CNC2CCCc3ccccc32)cc1OC (centres undefined),-8,18µM*,0%,-22%,?
Cc1cccc(NC(=S)NC2CC3CCC(C2)N3Cc2ccco2)c1C (centres undefined),1,-7%,-27%,0%,-28%
Cc1csc(NC(=O)CCS(=O)(=O)c2ccc(Br)cc2)n1,15,23µM*,-6%,-2%,?
CCOC(=O)C1(Cc2ccc(Cl)cc2)CCN(C(C)Cc2ccc(O)c(OC)c2)CC1 (centres undefined),-51*,3.3µM*,-15%,-27%,9.2µM*
Nc1cc2[nH]c(=O)c3ccccc3c2cc1Br,0,-28%,?,-4%,-19%
N#Cc1c(-c2ccccc2)c(-c2ccccc2)n(Cc2ccco2)c1NC(=O)c1cccs1,-4,?,-3%,-3%,11µM*
CC1(C)CC(=O)C=C(NCc2ccccc2)C1,-5,1%,0%,1%,-1%
NC(=O)c1sc2nccc(Nc3ccccc3)c2c1N,-12,21µM*,-13%,-7%,10µM*
COc1ccc(-c2c(C)nn3c(C)cc(C)nc23)cc1,-22,?,-12%,-17%,?
CC(C)(C)c1ccc(C(=O)NNC(=S)NCc2ccco2)cc1,15,23µM*,-13%,-2%,?
CCN1C(=O)[C@H]2[C@@H](c3ccc(-c4cccc(Cl)c4)c(OC)c3)N[C@@](Cc3ccccc3)(C(=O)OC)[C@H]2C1=O,?,18µM*,-18%,0%,?
COc1cc(C(O)c2nc3ccccc3s2)cc(OC)c1OC (centres undefined),9,9.2µM*,-11%,-12%,4.1µM*
C=CCC1(CC=C)CCCN1C(=O)c1ccc2oc(CCCC)nc2c1,-24,10µM*,-16%,-4%,12µM*
O=C1C2=C(Nc3ccccc3SC2c2ccco2)c2ccccc21 (centres undefined),-15,?,-26%,-29%,-11%
O=C(NCC1CCCO1)C(c1cccs1)N(C(=O)c1ccc(CN2CCOCC2)o1)c1ccc(Cl)cc1 (centres undefined),-12,?,17%,13%,-23%

# Screening data (PubChem BioAssay)
